Screening data deposited in PubChem BioAssay by National Center for Advancing Translational Sciences (NCATS).
This is one part of a sample in which hits are shown more often than they occur.
Shiga toxin inh: A qHTS for Small Molecule Inhibitors of Shiga Toxin. Vero cells, Shiga toxin protein synthesis inhibition reporter. inhibition, % at 38.7 µM. hit rate 9.2% among 290,000; in the data active = inhibition mostly above about 28%, no sharp cut-off; inactive = mostly below about 43%; also: 0% is about no effect
CHX counter: Cycloheximide Counterscreen for Small Molecule Inhibitors of Shiga Toxin; cell reporter, cycloheximide protein synthesis inhibition counterscreen; max response, %; hit rate 12% among 300,000; in the data active = max response mostly above about 13%, no sharp cut-off; inactive = mostly below about 14%; also: read at 38.3 µM for the half of the compounds with a filed dose; 0% is about no effect
Marburg entry inh: qHTS for inhibitors of binding or entry into cells for Marburg Virus | Marburg virus pseudotyped entry inhibition, cell reporter | hit rate 1.8% among 300,000 | Potency, µM (titrated, usually from 37.8 µM), for the others: at the highest dose activity change, negative = inhibition, hits mostly inhibitors | AID 540276, 2011; calls by dose curve; tested in HEK293 cells; also: potency is read from the fitted curve at half-maximal effect; % is scaled to controls: 0 for no effect and ±100 for the full control effect
LASV entry inh: qHTS for Inhibitors of binding or entry into cells for Lassa Virus | Lassa virus pseudotype entry inhibition, cell reporter | Potency, µM (titrated, usually from 37.9 µM), for inactives: at the top dose activity change, negative = inhibition, hits mostly inhibitors | hit rate 1.2% among 300,000 | AID 540256, 2011; calls by dose curve; tested in HEK293 cells; also: potency is read from the fitted curve at half-maximal effect; % is scaled to controls: 0 for no effect and ±100 for the full control effect; nearly all actives have a fitted effect of over 50% in size
AMA1-RON2 inh: qHTS for Inhibitors of AMA1-RON; Towards Development of Antimalarial Drug Lead: Primary Screen; hit rate 0.2% among 360,000; AlphaScreen AMA1-biotinylated RON2 peptide binding; Potency, µM (highest dose often 58.2 µM), for inactives: at the top dose activity change, negative = inhibition, hits mostly inhibitors; Plasmodium falciparum AMA1 (3D7) - RON2 peptide interaction; AID 720542, 2013; active = well fitted inhibition curve with a large enough effect; inconclusive = small, poorly fitted or top-dose-only effect; inactive = no such curve, though single readings can be large or run the other way;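 also: potency is read from the fitted curve at half-maximal effect; 0% = vehicle wells and -100% = peptide control; nearly all actives have a fitted effect of over 45% in size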
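AMA1 (3D7) with his tag at 25 nM final met compounds first, then biotinylated RON2 peptide at 25 nM; detection used donor plus acceptor beads, 10 µg/mL apiece, read by AlphaScreen after 30 min at room temperature.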
An asterisk follows results filed as active; [ ] = remark or other dose.

Screening CCN(CC)CCn1c2ccccc2c(=O)c2c(O)ccc(O)c21 returned Marburg entry inh 24%, LASV entry inh inconclusive and AMA1-RON2 inh inconclusive.
Screening CN(C)C(=O)Nc1ccccc1CC[N+](=O)[O-] returned Shiga toxin inh -2, CHX counter 7, Marburg entry inh 20%[46.1 µM], LASV entry inh -20% and AMA1-RON2 inh -27%.
`c1ccc(CSc2ncnc3c2cnn3-c2ccccc2)cc1` gave Shiga toxin inh -6, CHX counter 1, Marburg entry inh 23%, LASV entry inh 12% and AMA1-RON2 inh -4%.
`Cc1ccc(-c2ccc(SCC(=O)Nc3cc(C)on3)nn2)cc1` gave Shiga toxin inh 13, CHX counter 6, Marburg entry inh -20%[46.1 µM], LASV entry inh 0% and AMA1-RON2 inh 6%.
`COc1cccc(CNc2ccc(C)c(Cl)c2)c1` gave Shiga toxin inh 64*, CHX counter 39* and AMA1-RON2 inh -2%.
`COc1cccc(CO[C@H]2C=C[C@@H](c3ccccc3)O[C@H]2CN=[N+]=[N-])c1` gave Marburg entry inh -17%[14.2 µM].
Screening CCOc1ccc2nc(N3CCCC(C(=O)NCCCN4CCOCC4)C3)sc2c1 (stereo not drawn) returned Shiga toxin inh 58*, CHX counter 28* and AMA1-RON2 inh -3%.
For BrC(=C\c1ccccc1)/C=N/Nc1nc(N2CCOCC2)nc(N2CCOCC2)n1 the results were Shiga toxin inh -10, CHX counter -3, Marburg entry inh 7.9µM*, LASV entry inh -17% and AMA1-RON2 inh -3%.
Cc1c(C(N)=O)nnn1-c1ccc(Br)cc1 was read as Marburg entry inh -10%[46.1 µM] and LASV entry inh 2%[46.1 µM].
Screening Cc1ccc2c(c1)c(=O)c(C(=O)c1ccccc1)cn2Cc1ccccc1F returned Marburg entry inh 14%[46.1 µM] and LASV entry inh -8%[46.1 µM].
Screening CCCNC(=O)c1cc(-c2ccc(OC)cc2)on1 returned Shiga toxin inh 70*, CHX counter 51*, Marburg entry inh 10µM*, LASV entry inh inconclusive and AMA1-RON2 inh 3%.
O=C(Nc1ccccc1Cl)N1CCC2(CC1)Oc1ccccc1C(=O)N2Cc1ccc(F)cc1 was read as Marburg entry inh -24%[46.1 µM] and LASV entry inh 4%[46.1 µM].
`O=C(Nc1ccc(Cl)cc1)Nc1nc(-c2ccccc2O)cs1` gave Shiga toxin inh 20*, CHX counter 17 and AMA1-RON2 inh 43%.
For CCc1cccc(NC(=O)Cn2c(=O)n(CCCCCC(=O)NCc3ccc(F)cc3)c(=O)c3sccc32)c1 the results were Marburg entry inh inconclusive and LASV entry inh 0%[46.1 µM].
`CC(C)(C)OC(=O)N1CCC[C@H]1c1nnc(SCc2ccccc2Cl)o1` gave Shiga toxin inh -13, CHX counter -1, Marburg entry inh -16%, LASV entry inh inconclusive and AMA1-RON2 inh 3%.
`COCCCNC(=O)c1ccc2nc3ccccc3c(=O)n2c1` gave Shiga toxin inh -1, CHX counter 13*, Marburg entry inh -28%, LASV entry inh -25% and AMA1-RON2 inh 32%.
Cc1ccc(NC(=O)c2oc3ccccc3c2NC(=O)C23CC4CC(CC(C4)C2)C3)cc1 was read as Marburg entry inh -13%[46.1 µM] and LASV entry inh 20%[46.1 µM].
For Cc1ccc(Cl)cc1NC1=C/C(=N\S(=O)(=O)c2cccs2)c2ccccc2C1=O the results were Shiga toxin inh -10, CHX counter -1, Marburg entry inh inconclusive, LASV entry inh 6.5µM* and AMA1-RON2 inh 4.5µM*.
For CCOC(=O)C1CCN(S(=O)(=O)c2cn(C)c(C)n2)CC1 the results were Shiga toxin inh -4, CHX counter 1, Marburg entry inh 5%[46.1 µM], LASV entry inh -6%[46.1 µM] and AMA1-RON2 inh -7%.
`CC1Sc2ccc(S(=O)(=O)N(C)Cc3ccccc3)cc2NC1=O` (stereo not drawn) gave Shiga toxin inh -6, CHX counter -8, Marburg entry inh -1%[46.1 µM], LASV entry inh inconclusive and AMA1-RON2 inh 0%.
`Cc1cc(C)cc(N2CC(c3nnc(NC(=O)c4ccco4)s3)CC2=O)c1` (stereo not drawn) gave Marburg entry inh -17%[46.1 µM] and LASV entry inh -5%[46.1 µM].
CC(C)c1ccc(C(=O)Nc2ccc(-c3nc4ccccc4s3)c(Cl)c2)cc1 was read as Marburg entry inh -5%[46.1 µM] and LASV entry inh 19%[46.1 µM].
For COc1ccc(CCN2CCCC(CN(C)C(=O)c3cc(C)oc3C)C2)cc1 (stereo not drawn) the results were Shiga toxin inh 91*, CHX counter 69*, Marburg entry inh inconclusive, LASV entry inh -6%[46.1 µM] and AMA1-RON2 inh -1%.
Screening COc1cc(/C=N/NC(=O)c2ccccc2)ccc1O returned Shiga toxin inh 60*, CHX counter 26* and AMA1-RON2 inh 27%.
For Nc1ncnc(Nc2ccc(F)cc2)n1 the results were Shiga toxin inh 31, CHX counter 10, Marburg entry inh 17%, LASV entry inh inconclusive and AMA1-RON2 inh -1%.
`O=C(NN=C1c2ccccc2-c2ccccc21)c1cccc(Br)c1` gave Shiga toxin inh -16, CHX counter -3, Marburg entry inh inconclusive, LASV entry inh inconclusive and AMA1-RON2 inh 29%.
`O=C(O)c1cc(N=Nc2ccc(-c3ccc(N=Nc4ccc(O)c(C(=O)O)c4)cc3)cc2)ccc1O` gave Shiga toxin inh 26* and CHX counter 12.
Cc1cc(N2CCN(c3nc(-c4ccc([N+](=O)[O-])cc4)cs3)CC2)c2ccccc2n1 was read as Shiga toxin inh -6, CHX counter -6, Marburg entry inh 11µM*, LASV entry inh inconclusive and AMA1-RON2 inh -4%.
For COc1ccc(-n2cc(-c3ccc(C)cc3)[n+]3c2SCC3)cc1 the results were Shiga toxin inh -9, CHX counter -8, Marburg entry inh 1.3µM*, LASV entry inh inconclusive and AMA1-RON2 inh -20%.
Screening Cc1ccnn1-c1ccc(C(=O)NCc2ccccc2CN2CCOCC2)cc1 returned Marburg entry inh inconclusive, LASV entry inh -9%[46.1 µM] and AMA1-RON2 inh -9%.
`CCc1ccccc1NC(=O)c1ncoc1-c1ccco1` gave LASV entry inh 14%[46.1 µM].
Cn1c(=O)c2c(nc(CN3CCN(CCO)CC3)n2Cc2cccc3ccccc23)n(C)c1=O was read as Shiga toxin inh 16, CHX counter -1, Marburg entry inh 12µM*, LASV entry inh -19% and AMA1-RON2 inh 6%.
For N#Cc1cc([N+](=O)[O-])ccc1N1CCN(c2ccccc2O)CC1 the results were Shiga toxin inh 71*, CHX counter 43*, Marburg entry inh 3%, LASV entry inh -25% and AMA1-RON2 inh -6%.
